The whole screen tested about 48,000 compounds, of which about 13,000 (27%) showed an effect of 50% or more. This is one part of the list.

This test deals with Wolbachia pipientis. Briefly: Anti-Wolbachia Cell-Based Screen. It is filed as functional. Also noted: scale not given: in the data most compounds retested in dose-response had high values. The conditions noted are these: 5 µM.
As to `c1cc(CN2CCO[C@@H]3CNC[C@@H]32)co1`, the “Percent Effect” value is recorded as -20.72%.
With `CCOC(=O)CN1C[C@@H]2OCCN(c3ncc(F)cn3)[C@@H]2C1`, the “Percent Effect” value stood at 86.46%.
As to `Cc1cccc(CN2CCN(C(=O)N(C)C)[C@@H]3CS(=O)(=O)C[C@@H]32)n1`, the “Percent Effect” value came out at -5.175%.
Consider `O=C(O)C(F)(F)F.O=C(O)C(F)(F)F.O=C1CC[C@@H]2[C@@H](CCN2Cc2ccncc2)N1c1ccccc1`, for which the “Percent Effect” value is -23.66%.
Then `Cl.N#CC1(C(=O)NCC2CCC3(CCNCC3)O2)CC1` (stereo not given), with -12.24%; and `Cc1ccc2c(c1)C1(CCNCC1)CC2NCCO.Cl.Cl` (stereo not given), with 90.17%.
Then `CCOCCN1CCO[C@H]2[C@H](OCc3ccccn3)CC[C@@H]21.O=C(O)C(F)(F)F.O=C(O)C(F)(F)F`, with 26.08%.
Then `Cc1noc(C)c1CN1C[C@@H]2CN(C(=O)c3cscn3)C[C@@H]2C1`, with -4.527%; and `Cc1n[nH]c(C)c1CC(=O)N1CCN(C)C2(CCNC(=O)CC2)C1` (stereo not given), with 2.016%; and `CCS(=O)(=O)N1CCOC2(CCCN(Cc3ccccn3)C2)C1.O=C(O)C(F)(F)F` (stereo not given), with 109.8%.
On to `CC(C)(C)n1ncc2c1NC(=O)CSC2c1ccsc1` (stereo not given), for which the “Percent Effect” value is 129%.
As for `CCC1=N[C@@]2(CC[C@@H]3CN(CC)C[C@@H]32)C(=O)N1C`, the “Percent Effect” value came to 107.7%.
Under `CC1=N[C@@]2(CC[C@@H]3CN(CC(C)C)C[C@@H]32)C(=O)N1` stands -12.28%; under `O=C(NC[C@H]1C[C@@H]2CCN1C[C@@H]2CN1CCCCC1)Nc1ccsc1`, 3.271%; under `O=C(C1CCN(S(=O)(=O)N2CCCC2)CC1)N1CCC2(CC1)OCCO2`, 110.6%.
Then `Cc1ccc(C(=O)N2CC[C@H]3[C@H]2CCN3CC2CCOCC2)cn1`, with 4.595%; and `COc1nc(N2CCNCC2)ncc1Br`, with -8.9%; and `CCO[C@H]1CN(CC2CC2)[C@@H]2CCCO[C@H]12.O=C(O)C(F)(F)F`, with 109.7%.
On to `Cn1ccnc1CN1CC[C@H]2CO[C@H](CNc3ncccn3)[C@H]2C1.O=C(O)C(F)(F)F.O=C(O)C(F)(F)F.O=C(O)C(F)(F)F`, for which the “Percent Effect” value was 100.8%.
Under `CN1CCC2(Cc3ccccc3NC2=O)C1` (stereo not given) stands -15.76%; under `Cc1cc(CN2C[C@@H]3CCCO[C@@H]3[C@H](NS(C)(=O)=O)C2)no1.O=C(O)C(F)(F)F`, -7.292%; under `Cc1ccc(C(=O)N2C[C@H](N3CCOCC3)[C@@H]3OCCC[C@@H]32)cn1.O=C(O)C(F)(F)F.O=C(O)C(F)(F)F`, 103.6%.
Consider `OCCN1CCC(F)(F)C2(CCN(c3cccnc3)C2)C1` (stereo not given), for which the “Percent Effect” value is 103.9%.
With `CCNC(=O)NC[C@H]1C[C@@H]2CCN1C[C@@H]2c1cc(-c2cccs2)nn1C`, the “Percent Effect” value is reported as -4.515%.
Then `O=C(c1ccc[nH]1)N1CCCC2(CCCN2Cc2cccnc2)C1` (stereo not given), with 22.1%; and `COCCn1cc(C(=O)NCCS(N)(=O)=O)c2ccccc21`, with 11.42%.
Consider `N#Cc1cccc(N2CCCC3(CNCCO3)C2)n1.O=C(O)C(F)(F)F.O=C(O)C(F)(F)F` (stereo not given), for which the “Percent Effect” value is given as 1.133%.
Take `CC(=O)N1CCC2(CC1)NC(=O)[C@H]1CN(Cc3cccnc3)C[C@H]12`: the “Percent Effect” value is listed as -21.72%.
Turning to `CN(Cc1ccco1)[C@@H]1CN(Cc2cccnc2)[C@@H]2CCCO[C@H]12.O=C(O)C(F)(F)F.O=C(O)C(F)(F)F.O=C(O)C(F)(F)F`, the “Percent Effect” value is reported as 8.312%.
Then `Cc1ccc(CC(=O)N2CCN(CC(O)c3ccccc3)CC2)cn1` (stereo not given), with -5.029%.
For `Cc1cc(CN2CC[C@H]3C(=O)N(c4ccsc4)CCO[C@H]3C2)no1.O=C(O)C(F)(F)F`, the “Percent Effect” value is -15.71%.
Then `Cc1ccc(CN2C[C@@H]3CN(c4ncc(F)cn4)C[C@@H]3C2)cc1.O=C(O)C(F)(F)F`, with 6.106%; and `CN1CCc2c(CNC(=O)c3nccn3C)cncc2C1.Cl.Cl.Cl`, with 16.49%.
In the case of `O=C(O)C(F)(F)F.O=C(O)C(F)(F)F.c1cnc(N2CCN3C[C@H](Oc4cncnc4)C[C@H]3C2)nc1`, the “Percent Effect” value amounted to 105.8%.
Regarding `CC(C)N1CCN(C)C2(CCN(C(=O)c3ccnnc3)CC2)C1=O`, the “Percent Effect” value is -6.646%.
Then `CCCOc1ccc(C2SCC(=O)Nc3c2c(=O)[nH]n3C(C)C)cc1` (stereo not given), with 107.1%.
Under `COCCN1CCOCC2(C1)CN(C(=O)c1conc1C)CCO2.O=C(O)C(F)(F)F` (stereo not given) stands 91.15%.
Turning to `O=C(CSc1ccccn1)N1CCN(CCO)[C@@H]2CS(=O)(=O)C[C@@H]21`, the “Percent Effect” value is given as -2.402%.
Under `COCCCN1CCCCC12CC(=O)N(Cc1ccccn1)C2` (stereo not given) stands -0.9294%.
In the case of `O=C(c1c[nH]c(=O)c(Cl)c1)N1C[C@@H]2CC[C@H](C1)N(CC1CCC1)C2`, the “Percent Effect” value is on record as 97.45%.
Under `c1cc(CN2CCN(Cc3ccon3)C3(CCCCC3)C2)no1` stands -15.56%.
Then `O=C(O)C(F)(F)F.O=C(O)C(F)(F)F.O=C1N(c2ccsc2)CCC12CCCN(Cc1ccccn1)C2` (stereo not given), with 2.891%; and `CN(C)c1ncc2c(c1C(=O)O)CCN(Cc1ccco1)C2.O=C(O)C(F)(F)F.O=C(O)C(F)(F)F`, with 87.52%; and `CC(C)CN1C(=O)CO[C@@H]2CNC[C@H]21`, with -9.19%.
Under `O=C(O)C(F)(F)F.O=C(O)C(F)(F)F.c1ccc(O[C@@H]2CN(Cc3nccs3)[C@@H]3CCCO[C@@H]32)nc1` stands -2.827%.

The values are drawn from ChEMBL document CHEMBL3988442, “University of Dundee, Small-Polar-MMV Screening Library” (2021).
